Measurements reported in ChEMBL document CHEMBL3988442, “University of Dundee, Small-Polar-MMV Screening Library” (2021).
Among all 48,000 compounds or so, about 13,000 (27%) showed an effect of 50% or more. This is one part of the list.

Test system: Wolbachia pipientis
Test: Anti-Wolbachia Cell-Based Screen
Format: functional
Parameters: scale not given: in the data most compounds retested in dose-response had high values
Conditions: 5 µM

Compared with `CSc1ncc(CNC(C)c2cnn(-c3ccc(F)cc3F)c2C)cn1` (stereo not given), `CC(C)Oc1ccc(C(=O)NCc2ccc3c(c2)CCCN3C)cn1` is higher in “Percent Effect” value: -22.9% for the first, 82.05% for the second.

First: O=c1cc(N2CCc3ccccc3C2)cnn1CCC1CCOC1 (stereo not given)
Second: CS(=O)(=O)CC1CCCN(c2ncnc3c2Cc2ccccc2OC3)C1 (stereo not given)
The “Percent Effect” value of the first is lower: 5.025% for the first, 8.787% for the second.

First: CN1CC(Oc2ccccc2)=NC(SCC(=O)Nc2ccccc2Cl)=N1
Second: O=C(NCCc1ccccn1)C1=NN(c2ccccc2)C(=O)CN1
The “Percent Effect” value of the first is higher: 15.6% for the first, 14.32% for the second.

Compared with `COc1cccc([C@H]2CN(C(C)=O)[C@@H]3CCN(Cc4ccsc4)C[C@H]23)c1.Cl`, `COc1cccc(CN2CC[C@H]3[C@@H](C2)[C@H](c2ccsc2)CN3C(C)=O)c1` is higher in “Percent Effect” value: 57.96% for the first, 146.6% for the second.

Compared with `CC(=O)N1C[C@@H](c2ccsc2)[C@@H]2CN(Cc3cccc(Cl)c3)CC[C@@H]21`, `COc1cccc(CC(=O)N2CC[C@H]3[C@@H]2CCC(=O)N3C)c1` is lower in “Percent Effect” value: 2.234% for the first, -18.88% for the second.

Compared with `CCN1CCC(N2C[C@@H](C(=O)O)[C@H](c3cccc(OC)c3)C2)CC1`, `CCN1C[C@@H](C(=O)O)[C@H](c2cccc(OC)c2)C1` is lower in “Percent Effect” value: 12.25% for the first, 8.176% for the second.

Compared with `CCc1c(C)nc(C)nc1N1CCC(NCCSc2nnnn2C)CC1`, `Cc1nonc1N1CCN(Cc2nc(CC3CC3)no2)CC1` is lower in “Percent Effect” value: 11.48% for the first, -9.131% for the second.

Compared with `O=C(c1cn(CCN2CCCCC2)nn1)N1CCCCO1`, `Cn1cc(CNCC2(N3CCCCC3)Cc3ccccc3C2)cn1` is higher in “Percent Effect” value: -10.33% for the first, -0.5934% for the second.

First: COc1nc2c(cc1C(=O)N1CCCOC(Cn3cccn3)C1)CCC2 (stereo not given)
Second: Cc1nn(C)c(C)c1CCC(=O)N1CCCOC(Cn2cccn2)C1 (stereo not given)
The “Percent Effect” value of the first is higher: 0.1052% for the first, -1.849% for the second.

Compared with `CCN1C[C@H]2C3(CCN(C(=O)NC(C)C)CC3)CC[C@@]2(C(=O)N(C)C)C1.O=C(O)C(F)(F)F`, `CN(C)C(=O)[C@H]1C[C@H]2OCC[C@H]2N(CCOc2ccc(Cl)cc2)C1.O=C(O)C(F)(F)F` is higher in “Percent Effect” value: -2.762% for the first, -1.97% for the second.

Going from `CNS(=O)(=O)c1ccc(C(=O)NCCc2ccccn2)cc1` to `CS(=O)(=O)N1CCc2sc(C(=O)NCCc3ccccn3)cc21`, the “Percent Effect” value rises from -0.4969% to 98.67%.

Going from `COC(=O)N1CCc2ccccc2C1C(=O)NCc1ccncc1` (stereo not given) to `CS(=O)(=O)N1CCc2sc(C(=O)NCc3ccncc3)cc21`, the “Percent Effect” value rises from 5.289% to 102.3%.

Compared with `Cc1cnc(CNC(=O)c2cc3c(s2)CCN3S(C)(=O)=O)cn1`, `CS(=O)(=O)N1CCc2sc(C(=O)NCc3ccccc3)cc21` is higher in “Percent Effect” value: -3.088% for the first, 99.89% for the second.

Going from `CS(=O)(=O)N1Cc2nc(C(=O)NCc3ccccc3)oc2C1` to `COC(=O)c1cccc(CNC(=O)c2cc(C(C)C)n(C)n2)c1`, the “Percent Effect” value falls from 1.051% to -2.718%.

Going from `CCOc1cccc(C(C)NC(=O)N2CCC(C(N)=O)CC2)c1` (stereo not given) to `CCOCC1CCN(C(=O)Nc2ccc3c(c2)CCCN3C)C1` (stereo not given), the “Percent Effect” value rises from -12.9% to -6.058%.

First: Cc1ccc(-c2cnc(CCC(=O)NCCN3CCOCC3)o2)cc1C
Second: Cc1ccc(C(=O)N2CCN(CCc3cccs3)CC2)c(=O)[nH]1
The “Percent Effect” value of the first is higher: 7.661% for the first, 4.078% for the second.

Going from `CC(C)Oc1ncnc2c1CCN(c1cc(C(F)(F)F)ncn1)CC2` to `CC(C)Oc1ccc(C(=O)NCc2ccnc(N3CCCC3)c2)cn1`, the “Percent Effect” value rises from -5.603% to 1.854%.

Going from `N#Cc1cccc(CN2C[C@@H](F)[C@@H](OCc3nc4ccccc4[nH]3)C2)c1` to `O=C1CC(c2ccc3ccccc3n2)c2c(n[nH]c2C2CCC2)N1` (stereo not given), the “Percent Effect” value rises from 3.783% to 48.61%.

First: COC(=O)c1cccc(CNC(=O)CC(F)(F)F)c1
Second: COC(=O)c1cccc(C(=O)NCc2ccc3c(c2)CCCN3C)c1
The “Percent Effect” value of the first is lower: -8.665% for the first, 93.26% for the second.

Going from `COc1ccc(CNC(=O)c2ccc(=O)n(C)c2)cc1C` to `COc1cc(C(=O)NCc2ccc3c(c2)CCCN3C)cc(OC)c1Br`, the “Percent Effect” value rises from -12.06% to 103.6%.

Going from `CN1CCCc2cc(CNC(=O)c3ccc(NC4CC4)nc3)ccc21` to `O=C(CN1CCCC1c1nc(Cc2ccc(F)cc2)no1)NC1CC1` (stereo not given), the “Percent Effect” value rises from -0.6873% to 6.491%.

Going from `CC(C)c1nc(CNc2ccc(CCO)cc2)cs1` to `COCCOC[C@]1(CNCc2ccc(F)cc2)C[C@@H](O)[C@@H](O)C1.Cl`, the “Percent Effect” value rises from -6.765% to 9.118%.

First: CC1(c2nccs2)CCN(C(=O)CC2CCOCC2)CC1
Second: O=C(CCNC1(c2nccs2)CCCC1)N1CCOCC1
The “Percent Effect” value of the first is higher: 133.3% for the first, -14.98% for the second.

First: Cc1occc1C(=O)N1CCC2(CCN(Cc3nccs3)CC2)C1
Second: Cc1ccc(C2(O)CCN(Cc3nnc(-c4cccnc4)o3)CC2)nc1
The “Percent Effect” value of the first is higher: 13.46% for the first, -8.871% for the second.

First: C[C@@H](NC(=O)c1cnccn1)c1c(-c2ccc(F)cc2)noc1C(=O)O
Second: Cc1ccc(-c2nnc(CN3CCN(c4ccccn4)CC3)o2)cc1
The “Percent Effect” value of the first is lower: 0.3029% for the first, 118.2% for the second.

Compared with `Cc1ccc(-c2nnc(CN3CCNC(=O)C3)o2)cc1`, `Cc1cc(NC(=O)CN2CCn3c(nnc3C3CC3)C2)no1` is higher in “Percent Effect” value: -29.77% for the first, -12.55% for the second.

Compared with `O=C(c1ccccc1O)N1CCn2c(nnc2C(F)(F)F)C1`, `O=C(Nc1ccccc1)N1CCn2c(nnc2C2CCCN2)C1` (stereo not given) is higher in “Percent Effect” value: -8.527% for the first, 106.2% for the second.

Going from `O=C(Nc1ccccc1)N1CCn2c(nnc2C2CCNCC2)C1` to `CC(C)NC(=O)C(c1ccccc1)N1CCn2c(nnc2C2CC2)C1` (stereo not given), the “Percent Effect” value falls from 105.9% to 0.9151%.

Going from `Cc1nnc2n1CCN(C(=O)C(OC1CCCC1)c1ccccc1)C2` (stereo not given) to `O[C@@H]1CN(CC2CC2)CC[C@H]1N1CCN(c2ccccc2F)CC1`, the “Percent Effect” value rises from 0.08716% to 4.313%.

First: CNC(=O)c1n[nH]c2c1C(c1cccc3nsnc13)CC(=O)N2 (stereo not given)
Second: COc1nc2ccccc2cc1C1CC(=O)Nc2n[nH]c(C3CCC3)c21 (stereo not given)
The “Percent Effect” value of the first is lower: 1.687% for the first, 94.97% for the second.

Going from `CC(C)c1nccc(C2CC(=O)Nc3n[nH]c(C4CCC4)c32)n1` (stereo not given) to `Cc1noc(Cl)c1CC(=O)N1CCCC(n2cccn2)C1` (stereo not given), the “Percent Effect” value falls from 111.7% to -0.9782%.

Going from `CCCN(CC1CC1)C(=O)CN1CCCC1c1cnn(C)c1` (stereo not given) to `Cc1cnn(C2CCCN(C(=O)CCc3c(C)noc3C)C2)c1` (stereo not given), the “Percent Effect” value rises from -10.58% to 114.5%.

First: CCn1ncc2c1CCCC2NCc1ccc(C)s1 (stereo not given)
Second: Cc1noc(C)c1CCC(=O)N1CCCC(n2cccn2)C1 (stereo not given)
The “Percent Effect” value of the first is lower: -6.275% for the first, 112.2% for the second.

Going from `Cc1nn(C)c(C)c1CCC(=O)N1CCCC(n2cccn2)C1` (stereo not given) to `Cc1nn(C)c(C)c1CC(=O)N1CCCC(n2cccn2)C1` (stereo not given), the “Percent Effect” value falls from 104.5% to -0.59%.

Compared with `Cc1cnn(C2CCCN(C(=O)c3c(C)oc(C)c3C)C2)c1` (stereo not given), `Cc1noc2ncc(C(=O)N3CCCC(n4cccn4)C3)cc12` (stereo not given) is lower in “Percent Effect” value: 2.216% for the first, -8.644% for the second.
